Reference: PubChem BioAssay (NCATS)
Records with an inconclusive call do not appear. A number with no mark means an inactive call. Calls of active or inactive are those of the source. Calls follow the shape of the dose curve; as a rule, active = well fitted cell-killing curve with a large enough effect; inconclusive = small, poorly fitted or top-dose-only effect, or effect the other way; inactive = no such curve, though single readings can be large or run the other way.

Test: Quantitative High-Throughput drug screen in 47 multiple myeloma cell lines against the NCATS MIPE library collection: KMS12PE_JCRB cell viability assay (AID 1918972); also: nearly all actives have a fitted effect of over 30% in size
Settings: KMS12PE myeloma viability, CellTiter-Glo ATP, 48 h; series mostly up to 45.8 µM; viability: at the top concentration
Excerpt: PI: Beverly A. Mock Ph.D.
Laboratory of Cancer Biology and Genetics,
Center for Cancer Research, National Cancer Institute,
National Institute of Health, Bethesda, Maryland
Drug resistance and disease progression are common in multiple myeloma (MM) patients, underscoring the need for new therapeutic combinations. […] We hypothesized that effective combinations would reduce MYC expression and enhance p16 activity. […] These preclinical data identify potentially useful drug combinations for evaluation in drug-resistant MM and reveal potential mechanisms of combined drug sensitivity.
Described herein is the primary MIPE qHTS used to cherrypick compounds. Validated compounds were then further tested for potential synergistic activiy.
[1] Peat TJ, Gaikwad SM, Dubois W, Gyabaah-Kessie N, Zhang S, Gorjifard S, Phyo Z, Andres M, Hughitt VK, Simpson RM, Miller MA, Girvin AT, Taylor A, Williams D, D'Antonio N, Zhang Y, Rajagopalan A, Flietner E, Wilson K, Zhang X, Shinn P, Klumpp-Thomas C, McKnight C, Itkin Z, Chen L, Kazandijian D, Zhang J, Michalowski AM, Simmons JK, Keats J, Thomas CJ, Mock BA. Drug combinations identified by high-throughput screening promote cell cycle transition and upregulate Smad pathways in myeloma. Cancer Lett. 2023 Aug 1;568:216284. doi: 10.1016/j.canlet.2023.216284. Epub 2023 Jun 24. PMID: 37356470; PMCID: PMC10408729.
SEQUENCE No. (e.g., 1, 2, 3, etc.); […] (e.g., Cells, Incubation, Reagent, etc.); VALUE and DESCRIPTION.
1; Cells; 5 uL; white, solid bottom 1536-well Greiner assay plate.
2; Compounds; 23 nL; Kalypsis pin tool (Wako USA) equipped with a 1536-well pin head to transfer to the assay plates.
3; Incubation; 48 hours; 37C incubation.
4; Reagent;5uL; CellTiter Glo (Promega).
5; Detector; 425V; Luminescence; Viewlux PerkinElmer.
NOTES (numbers refer to Sequence numbers above)
1. The cell-based screening methods employed in this study were like those previously published. Briefly, the corresponding myeloma cell lines were screened in 1,536-well plates with 500 cells, 5-uL per well for inhibition of cell viability (assessed by measuring ATP levels with CellTiterGlo).
2. NCATS MIPE 4.0 library of approved and investigational drugs were added using the Kalypsis pin tool. Wells treated with DMSO only for 100% viability and media only wells for 0% viability were used as controls.
3. The assay plates were covered and incubated for 48 hours in a 37C, 5% CO2 incubator with controlled humidity.
4. After 48 hours, CellTilter-GloTM luminescent substrate mix (Promega) reagent was added to the assay plate and plates we incubated for 5 min at room temperature.
5. Signal was measured as median relative luminescence units on a ViewLux (PerkinElmer) multiplate reader.
[1] Heske CM, Davis MI, Baumgart JT, Wilson K, Gormally MV, Chen L, Zhang X, Ceribelli M, Duveau DY, Guha R, Ferrer M, Arnaldez FI, Ji J, Tran HL, Zhang Y, Mendoza A, Helman LJ, Thomas CJ. Matrix Screen Identifies Synergistic Combination of PARP Inhibitors and Nicotinamide Phosphoribosyltransferase (NAMPT) Inhibitors in Ewing Sarcoma. Clin Cancer Res. 2017 Dec 1;23(23):7301-7311. doi: 10.1158/1078-0432.CCR-17-1121. Epub 2017 Sep 12. PMID: 28899971; PMCID: PMC6636827.
Potency is read from the fitted curve at half-maximal effect.

SMILES	Potency	viability
Cc1cc(Nc2nc(N[C@@H](C)c3ccc(F)cc3)c(C#N)cc2F)n[nH]1	935 nM (active)	–
CCc1c2c(nc3ccc(O)cc13)-c1cc3c(c(=O)n1C2)COC(=O)[C@]3(O)CC	187 nM (active)	–
C1=CCOCc2cc(ccc2OCCN2CCCC2)Nc2nccc(n2)-c2cccc(c2)OCC1	2640 nM (active)	–
OCc1ccc(-c2ccc(-c3ccc(CO)s3)o2)s1	235 nM (active)	–
Cc1c(NC(=O)OC[C@@H]2COCCN2)cn2ncnc(Nc3ccc4c(cnn4Cc4cccc(F)c4)c3)c12	18700 nM (active)	–
O=C(O)c1ccc2c(c1)nc(Nc1cccc(Cl)c1)c1ccncc12	5260 nM (active)	–
CC(C)Nc1cc(C(F)(F)F)cc2nc(NC(=O)c3cccnc3)nn12	–	108%
CCC1=C[C@@H]2CN(C1)Cc1c([nH]c3ccccc13)[C@@](C(=O)OC)(c1cc3c(cc1OC)N(C)[C@@H]1[C@@](O)(C(=O)OC)[C@H](OC(C)=O)[C@]4(CC)C=CCN5CC[C@]31[C@@H]54)C2	9.3 nM (active)	–
CN1CCN(c2ccc3nc(-c4c(N)c5c(F)cccc5[nH]c4=O)[nH]c3c2)CC1	5900 nM (active)	–
NC1(Cc2ccc(Cl)cc2)CCN(c2ncnc3[nH]ccc23)CC1	3720 nM (active)	–
COc1c(N2C[C@@H]3CCCN[C@H]3C2)c(F)cc2c(=O)c(C(=O)O)cn(C3CC3)c12	–	83.7%
Nc1ccn([C@@H]2CS[C@H](CO)O2)c(=O)n1	–	108% [at 92.2 µM]
COc1ccc(-c2cc3c(C)nc(N)nc3n(C3CCC(OCCO)CC3)c2=O)cn1 (stereo not given)	372 nM (active)	–
Cc1c(Cn2c(C)nc3c(C(=O)O)cc(N4CCOCC4)cc32)cccc1C(F)(F)F	–	82.1%
C[C@@H]1CN(CC(=O)Nc2ccc3c(c2)Cc2cccc(-c4cc(=O)cc(N5CCOCC5)o4)c2S3)C[C@H](C)O1	13200 nM (active)	–
Cc1ccc(C(=O)Nc2ccc(CN3CCN(C)CC3)c(C(F)(F)F)c2)cc1C#Cc1cnc2cccnn12	833 nM (active)	–
C[C@]12CC[C@H](O)CC1=CCC1C2CC[C@]2(C)C(n3cnc4ccccc43)=CCC12 (stereo not given in full)	–	102%
C[C@@H](Oc1cc(-c2cnn(C3CCNCC3)c2)cnc1N)c1c(Cl)ccc(F)c1Cl	6620 nM (active)	–
CC(C)c1cnn2c(NCc3ccccc3)cc(N[C@@H](CO)[C@H](O)CO)nc12	372 nM (active)	–
NCC(=O)Nc1ccc(-n2nc(C(F)(F)F)cc2-c2ccc3c(ccc4ccccc43)c2)cc1	526 nM (active)	–

SMILES	Potency	viability
CN(C)Cc1c(C(=O)NCCOc2ccc(C(=O)NO)cc2)oc2ccccc12	418 nM (active)	–
O=C(c1cncc(Br)c1)N1CCC(N2CCCC2)CC1	–	122%
COc1cc2c(Oc3ccc(-c4cnc(Nc5ccc(F)cc5)n(C)c4=O)cc3F)ccnc2cc1OCCCN1CCOCC1	1870 nM (active)	–
CN(C)CCCN=c1c2ccccc2n(C)c2[nH]c(=O)n(C)c(=O)c12	5900 nM (active)	–
CCNC(=O)Nc1ccc2ncc(Nc3ccc(C)cc3)nc2n1	2350 nM (active)	–
Cc1c(C)n(Cc2ccc(-c3ccccc3C(=O)O)cc2)c2ccc(C(=O)N[C@@H](C)c3ccc([N+](=O)[O-])cc3)cc12	118 nM (active)	–
CC(NCc1ccc2c(c1)nc(NC(=O)c1ccc(-c3cn[nH]c3)s1)n2CC(C)(C)O)C(C)(C)C (stereo not given)	264 nM (active)	–
CNc1nccc(-c2cccnc2Oc2cc(C(=O)Nc3cccc(C(F)(F)F)c3)ccc2C)n1	10500 nM (active)	–
CC(C)(C)c1cc(C(C)(C)C)c(NC(=O)c2c[nH]c3ccccc3c2=O)cc1O	–	92.3%
COC(=O)C[C@](O)(CCCC(C)(C)O)C(=O)O[C@@H]1C(OC)=C[C@]23CCCN2CCc2cc4c(cc2[C@H]13)OCO4	–	139%
O=C(C=Cc1cccnc1)NCCCCC1CCN(C(=O)c2ccccc2)CC1	14.8 nM (active)	–
COc1cc2nccc(Oc3ccc(NC(=O)C4(C(=O)Nc5ccc(F)cc5)CC4)cc3)c2cc1OC	7430 nM (active)	–
CC[C@H](CO)Nc1nc(NCc2ccccc2)c2ncn(C(C)C)c2n1	–	91.9%
Cn1c2ccccc2c2c3c(c4c5ccccc5n(CCC#N)c4c21)CNC3=O	2350 nM (active)	–
O=c1[nH]nc(Sc2ncc([N+](=O)[O-])s2)n1-c1ccc2c(c1)OCCO2	7430 nM (active)	–
COc1cccc(-c2ccc(NC(=O)C3=C(C(=O)O)CCC3)c(F)c2)c1	2960 nM (active)	–
CNC(=O)CN1CCC(Oc2cc3c(Nc4cccc(Cl)c4F)ncnc3cc2OC)CC1	10.5 nM (active)	–
Cc1cn(-c2cc(NC(=O)c3ccc(C)c(Nc4nccc(-c5cccnc5)n4)c3)cc(C(F)(F)F)c2)cn1	–	107%
Nc1ccc(S(=O)(=O)Nc2ncccn2)cc1	–	127%
O=c1c2ccccc2nc2n1CCc1c-2[nH]c2ccccc12	–	90.2%
